# Unmarked numbers belong to inactive results. Calls of active or inactive are those of the source. The rule behind the calls is not given here.
# Test: Biochemical counterscreen for C difficile toxins, absence of UDPG, inhibitor dose response (AID 720650)
# Conditions: series mostly up to 19.5 µM; activity change, negative = inhibition: at the top concentration
Compound,"activity change, negative = inhibition [%]",AC50
CC(Sc1nc2ccccc2n1C)C(=O)Nc1ccc(N2CCOCC2)cc1 (centres undefined),-16.8,
O=C(/C=C/c1ccccc1)Nc1cccnc1Cl,,> 39 µM
COc1ccc(NC(=O)CSc2nccn2C)cc1S(N)(=O)=O,2.77,
COCC(=O)N1CC[C@@H]2[C@H]1c1cc(-c3ccc(F)cc3)ccc1N(C)[C@H]2CO,,7.2 µM (active)
COc1ccc(C2=NS(=O)(=O)N(C)C(C(=O)N(C)Cc3ccccc3)=C2)cc1OC,-7.42,
CCn1cc(C(=O)O)c(=O)c2cc(F)c(N3CCN(C(=S)NC(=O)c4ccccc4Br)CC3)cc21,-9.77,
CCCCn1c(N)c(N(CC)C(=O)c2cccs2)c(=O)[nH]c1=O,,> 39 µM
CC(=O)Nc1ccccc1O,,18.4 µM (active)
CC(=O)Nc1ccc(N(C(=O)c2ccco2)C(C(=O)NC2CCCC2)c2cccs2)cc1 (centres undefined),-2.84,
CN(C)CCNc1ccc(CO)c2sc3ccc(O)cc3c(=O)c12,,6.06 µM (active)
N#C/C(=C\c1ccc(N2CCOCC2)o1)C(=O)Nc1ccc(O)cc1,10.9,
COc1ccc(/C=C/c2nc3ccccc3n2C)cc1,,> 39 µM
CC1(C)O[C@@H]2[C@H](O1)[C@@H](COS(=O)(=O)O)O[C@H]2n1c(=S)[nH]c2c(=O)[nH]c(N)nc21,-22.6,
Nc1ccc(OC(=O)Nc2ccc(O)cc2)cc1,,18.9 µM (active)
CCOc1ccc(S(=O)(=O)NCCC(=O)NCc2ccccn2)cc1,-4.04,
O=C(NCc1nnc2c(C(F)(F)F)cc(Cl)cn12)c1cccnc1,-5.93,
COCCNc1oc(/C=C/c2ccccc2)nc1C#N,1.04,
CCC(=O)c1cn(CC(=O)Nc2cccc(C)c2C)c2ccccc12,-3.61,
CS(=O)(=O)N1CCc2cc(C(=O)Nc3ccc(O)cc3)ccc21,,14.8 µM (active)
COCCn1c(NC(=S)NC(=O)C2CC2)cc(=O)[nH]c1=O,-10.3,

Compound,"activity change, negative = inhibition [%]",AC50
COc1ccc(C2=NS(=O)(=O)N(C)C(C(=O)NCc3ccc4c(c3)OCO4)=C2)cc1OC,-0.875,
O=c1[nH]c(CSc2nnc(Cc3ccccc3)o2)nc2ccccc12,-13.2,
Cc1cc(C)nc(NC(N)=NCCc2ccccc2)n1,,> 39 µM
COc1ccc(C2=NS(=O)(=O)N(C)C(C(=O)NCc3ccc(F)cc3)=C2)cc1OC,-12.4,
CNc1nc(C23CC4CC(CC(C4)C2)C3)cs1,2.94,
CC(C)CC(=O)N1CCN(Cc2ccc(Br)cc2)CC1,3.42,
Cc1cccc(-n2nnc(C(=O)NCc3ccccc3Cl)c2N)c1,-3.19,
CNC(=O)C1Cc2c(-c3ccccc3Oc3ccccc3)ccnc2O1 (centres undefined),,> 39 µM
COC(=O)C(C(=O)OC)C(CC(=O)c1ccc(Br)cc1)c1ccccc1 (centres undefined),-10.2,
CCN(CC)C(=O)C1CCN(S(=O)(=O)c2c(C)noc2/C=C/c2cccc(C)c2)CC1,9.5,
CC(Sc1nccn1C)C(=O)c1c(N)n(C)c(=O)n(C)c1=O (centres undefined),13,
O=[N+]([O-])c1ccc(/C=C/c2ccc3ccccc3n2)cc1,-8.36,
CCOc1cc(/C=N/n2cnnc2)ccc1O,-19.8,
O=C(c1ccc2c(c1)N(Cc1ccccc1)C(=O)c1ccccc1S2)N1CCCC1,,16.2 µM (active)
NC(=O)c1ccc2c(=O)c(O)c(-c3cc(Cl)c(N)c(Cl)c3)[nH]c2c1,-2.89,
CCOC(=O)c1nnn(-c2nonc2N)c1-c1ccccc1Cl,-7.96,
CC(C)CN1CCN(CC#Cc2ccccc2)CC1CCO (centres undefined),-8.09,
Cc1cc(O)ccc1N=Cc1c(C(F)(F)F)[nH][nH]c1=O,,10.9 µM (active)
O=C(N/N=C/c1ccccn1)c1ccc([N+](=O)[O-])cc1Cl,-1.86,
